Source: PubChem BioAssay
An excerpt weighted towards active compounds, which were near 1.1% of everything screened.
CIT2 TOR yeast = alters CIT2-GFP fluorescence in TOR pathway yeast screen | S. cerevisiae CIT2-GFP strain, flow cytometry, 3 h; 100 means same as DMSO wells | 320,000 compounds, 0.065% hits | GFP response vs DMSO, % at 10 µM;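 active means GFP response relative to DMSO above a set limit, near the screen mean plus 3 SD, cut at about 150% in these data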;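 further: ratio of well median GFP fluorescence to mean of DMSO wells on the plate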
LAP4 TOR yeast = modulators of TOR pathway LAP4-GFP in S. cerevisiae. S. cerevisiae LAP4-GFP multiplex, flow cytometry GFP, 3 h; median GFP as percent of DMSO wells. GFP response vs DMSO, % at 10 µM. 320,000 compounds, 0.34% hits;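 active means GFP response vs DMSO above a set limit, about the screen mean plus 3 SD, cut at about 150% in these data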
AGP1-GFP MLPCN = alters AGP1-GFP fluorescence in TOR pathway yeast screen | GFP response vs DMSO, % at 10 µM | S. cerevisiae AGP1-GFP multiplex flow cytometry, 3 h; GFP as percent of DMSO wells | 320,000 compounds, 0.02% hits | AID 2066;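 active means GFP response relative to DMSO above a set limit, near screen average plus 3 SD, cut at about 150% in these data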;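 further: median GFP channel fluorescence of the gated AGP1 strain per well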
VLA-4 inh = inhibition in a human VLA-4 binding assay; VLA-4 expressing cells, ligand binding flow cytometry; inhibition, % (about 7 µM as worked out from the volumes in the protocol); 330,000 compounds, 0.2% hits; AID 2557; in the data active means inhibition above about 50%
Target sequence (P13612 whole entry, looked up): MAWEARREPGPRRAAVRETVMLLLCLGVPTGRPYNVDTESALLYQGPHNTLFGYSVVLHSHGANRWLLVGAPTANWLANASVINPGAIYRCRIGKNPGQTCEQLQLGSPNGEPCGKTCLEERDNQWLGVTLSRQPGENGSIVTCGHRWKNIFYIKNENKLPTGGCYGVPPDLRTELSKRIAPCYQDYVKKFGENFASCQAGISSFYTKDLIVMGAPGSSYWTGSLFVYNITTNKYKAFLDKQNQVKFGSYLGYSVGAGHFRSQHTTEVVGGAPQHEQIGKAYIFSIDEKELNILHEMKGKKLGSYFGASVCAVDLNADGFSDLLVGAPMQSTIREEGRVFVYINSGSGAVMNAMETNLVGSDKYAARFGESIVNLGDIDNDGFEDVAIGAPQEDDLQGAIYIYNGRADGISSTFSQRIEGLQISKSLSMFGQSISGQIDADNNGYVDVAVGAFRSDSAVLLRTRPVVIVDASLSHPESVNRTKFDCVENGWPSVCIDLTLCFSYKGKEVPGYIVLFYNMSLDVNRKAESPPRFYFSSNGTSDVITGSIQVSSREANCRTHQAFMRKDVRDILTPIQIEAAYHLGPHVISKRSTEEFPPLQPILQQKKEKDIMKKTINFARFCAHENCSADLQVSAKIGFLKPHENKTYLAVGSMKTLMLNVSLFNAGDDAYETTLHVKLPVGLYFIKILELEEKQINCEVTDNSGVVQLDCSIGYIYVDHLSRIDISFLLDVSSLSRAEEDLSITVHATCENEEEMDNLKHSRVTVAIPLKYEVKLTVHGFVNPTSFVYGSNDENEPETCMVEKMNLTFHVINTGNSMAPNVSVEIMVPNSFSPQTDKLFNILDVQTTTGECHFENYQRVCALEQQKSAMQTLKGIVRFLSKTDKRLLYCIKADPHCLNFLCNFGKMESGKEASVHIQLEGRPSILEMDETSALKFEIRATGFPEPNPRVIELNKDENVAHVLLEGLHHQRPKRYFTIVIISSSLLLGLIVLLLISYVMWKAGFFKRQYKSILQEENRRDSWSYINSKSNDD
RPL19A-GFP yeast = yeast TOR pathway RPL19A-GFP modulation; S. cerevisiae RPL19A-GFP strain, flow cytometry, 3 h; stronger effect = lower value; percent response vs DMSO, % at 10 µM; 330,000 compounds, 0.3% hits; AID 2025;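 active means percent response vs DMSO below 50%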;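 further: median channel GFP fluorescence of the barcoded RPL19A-GFP strain; ratio of sample median GFP to plate DMSO average so 100% = DMSO; lower means less RPL19A-GFP as with rapamycin TOR inhibition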
MEP2 TOR yeast = yeast TOR pathway MEP2-GFP modulation | S. cerevisiae MEP2-GFP strain, flow cytometry GFP, 3 h; 100% = DMSO control level | GFP response vs DMSO, % at 10 µM | 330,000 compounds, 0.51% hits;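 active means GFP response versus DMSO above a set limit, roughly screen mean plus 3 SD, cut at about 180% in these data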;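 further: median GFP fluorescence of the barcode-gated MEP2-GFP cells per well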
LAP4 cherry2 = reconfirmed LAP4-GFP TOR pathway modulator in yeast; shares compounds with LAP4 TOR yeast; S. cerevisiae LAP4-GFP strain, flow cytometry GFP, 3 h; GFP response vs DMSO, % at 10 µM; 590 compounds, 20% hits; AID 2621;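 active means GFP signal as percent of the solvent control above about 150%, meaning raised reporter expression, limit read from the data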;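 further: ratio of well median GFP fluorescence to plate DMSO mean so 100% = DMSO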
MEP2 cherry2 = second confirmation of modulators of TOR reporter MEP2-GFP in yeast. 590 compounds, 10% hits. shares compounds with LAP4 TOR yeast. AID 2622. S. cerevisiae MEP2-GFP strain, flow cytometry GFP, 3 h. GFP response vs DMSO, % at 10 µM;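 active means GFP signal above 150% of the solvent control wells, that is a rise of more than half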;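 further: median channel GFP fluorescence of all gated yeast cells per well; ratio of median GFP to plate DMSO average so 100% = DMSO level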
RPL19A GFP CP2 = second confirmation of modulators of TOR reporter RPL19A-GFP in yeast; shares compounds with LAP4 TOR yeast; S. cerevisiae RPL19A-GFP strain, flow cytometry GFP, 3 h; stronger effect = lower value; 100% means same as DMSO wells; GFP response vs DMSO, % at 10 µM; 590 compounds, 3% hits; AID 2623;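 active means under 65% GFP response relative to DMSO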;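 further: median GFP channel fluorescence per well over the all cells gate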
CIT2-GFP pick2 = second confirmation of modulators of TOR reporter CIT2-GFP in yeast | shares compounds with LAP4 TOR yeast | S. cerevisiae CIT2-GFP strain, flow cytometry GFP, 3 h; DMSO control wells read 100% | GFP response vs DMSO, % at 10 µM | 590 compounds, 8% hits | AID 2624;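 active means GFP response vs DMSO above about 150%, limit read from the data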;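 further: median green fluorescence per well over all gated yeast cells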
AGP1 GFP CP2 = second confirmation of modulators of TOR reporter AGP1-GFP in yeast; 590 tested, under 10 active; percent response vs DMSO, % at 10 µM; shares compounds with LAP4 TOR yeast; S. cerevisiae AGP1-GFP strain, flow cytometry GFP, 3 h; AID 2643;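 active means over 150 percent of DMSO response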;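 further: median GFP channel fluorescence over all cells without mother daughter split; sample median GFP divided by mean DMSO control so 100% equals DMSO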
Yeast autofluor = compound is autofluorescent in yeast s288c cells | S. cerevisiae s288c, 520 nm autofluorescence, flow cytometry, 3 h; stronger effect = higher value; zero means same as solvent-only cells | fluorescence change (kMESF span) at 33 µM | shares compounds with LAP4 TOR yeast | 610 tested, under 10 active;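 active means fluorescence span over the dose series, or activity score, above about 33, limit read from the data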
Yeast autofl DR = TOR screen hit shows autofluorescence in yeast s288c; shares compounds with LAP4 TOR yeast; S. cerevisiae s288c parental, compound autofluorescence, flow cytometry, 3 h; fluorescence change (span) at 33 µM; 110 tested, under 10 active;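 active means fluorescence change span, or the activity score built from it, above 25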
TORC1 bypass = wildtype yeast growth loss with TORC1 bypass cells unaffected. AID 504456. growth rating (0-3) at 30 µM. shares compounds with LAP4 TOR yeast. 120 tested, under 10 active. S. cerevisiae BY4741 spot growth rating, 48-72 h; stronger effect = lower value;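 active means growth rating at most 1 for wild type yeast while the TORC1 bypass strain still grows fully, rated 3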
The depositor's hits bear a star; i = inactive; ? = inconclusive; . = not tested or not shown; + = active, no number; [ ] = another dose, or the depositor's remark.

SMILES | CIT2 TOR yeast | LAP4 TOR yeast | AGP1-GFP MLPCN | VLA-4 inh | RPL19A-GFP yeast | MEP2 TOR yeast | Yeast autofluor | others
CCCc1cc(=O)oc2cc(C)cc(OCC(=O)NC3CC3)c12 | 106 | 90 | 16 | 9 | 51 | 142 | 0.1 | LAP4 cherry2=98;MEP2 cherry2=100;RPL19A GFP CP2=99;CIT2-GFP pick2=104;AGP1 GFP CP2=98
CCN(CC)Cc1c(O)c(Cl)cc2c3c(c(=O)oc12)CCCC3 | 100 | 85 | 91 | -2 | 89 | 96 | .
CCC(CC)NC(=O)Cc1ccc(F)cc1 | +[may fluoresce green] | 921*[may fluoresce green] | 251*[may fluoresce green] | i | 267 | +[may fluoresce green] | .
C[C@H](CO)N1C[C@H](C)[C@@H](CN(C)S(=O)(=O)c2cn(C)cn2)Oc2ccc(NS(=O)(=O)c3ccccc3)cc2C1=O | . | . | . | 2 | . | . | .
O=C(CCc1nc(-c2ccccc2F)no1)Nc1cccnc1 | 94 | 105 | 107 | 6 | 93 | 94 | .
CC1=CC(=O)c2c(O)ccc(O)c2C1=O | 100 | 195* | 101 | -125 | 96 | 139 | . | LAP4 cherry2=196*;MEP2 cherry2=276*;RPL19A GFP CP2=103;CIT2-GFP pick2=132;AGP1 GFP CP2=97
Cc1cccc2c1NC(=O)/C2=C\C(=O)c1cccs1 | 77 | 185* | 82 | 19 | 88 | 90 | -0.11
CC(C)(C)C(=O)NC(=S)NNC(=O)c1ccc(-c2ccccc2)cc1 | 94 | 246* | 88 | 3 | 89 | 126 | 1.4 | Yeast autofl DR=0.73;TORC1 bypass=3
Clc1cc2cccnc2c2ncccc12 | 83 | 168* | 93 | 16 | 95 | 109 | . | LAP4 cherry2=131;MEP2 cherry2=108;RPL19A GFP CP2=95;CIT2-GFP pick2=95;AGP1 GFP CP2=89
CC(=O)N1CCc2cc(S(=O)(=O)CCC(=O)NCc3ccc(F)cc3)ccc21 | 101 | 85 | 17 | 4 | 59 | 122 | . | LAP4 cherry2=106;MEP2 cherry2=105;RPL19A GFP CP2=98;CIT2-GFP pick2=97;AGP1 GFP CP2=102
CCN(CC(=O)Nc1ccc(Br)cc1)C(=O)c1nc2nc(C)cc(C)n2n1 | 85 | 89 | 91 | -1 | 91 | 90 | .
O=C(CN1CCOCC1)Nc1ccc(N2CCN(c3ccccc3)CC2)c(F)c1 | 97 | 97 | 103 | 9 | 98 | 100 | .
COc1cc(/C=C2\CCn3c2nc2cc(C(=O)O)ccc2c3=O)ccc1OC(F)F | 104 | 94 | 96 | 5 | 106 | 107 | .
N/C(=N\OC(=O)c1cccc(Br)c1)c1ccccc1 | 120 | 178* | 63 | -15 | 93 | 103 | 0.1
COc1cc(/C=C(\C#N)C(=O)NCCc2ccccc2)cc(OC)c1O | 100 | 98 | 97 | 14 | 98 | 104 | .
O=C(CCCc1ccccc1)NC12CC3CC(CC(C3)C1)C2 | 100 | 94 | 99 | 7 | 98 | 102 | .
CCOc1ccc(C(C)=O)cc1N1C(=O)C2C3C=CC(O3)C2C1=O (centres undefined) | 87 | 203* | 78 | -139 | 98 | 84 | 0.51
COc1ccc(N(C(=O)C(C)C)S(=O)(=O)c2ccc3ccccc3c2)cc1 | 101 | 82 | 92 | 0 | 92 | 91 | .
COc1cccc(-c2ncc3ccccc3c2COC(=O)c2cccc(Br)c2)c1 | 81 | 159* | 101 | -3 | 95 | 103 | . | LAP4 cherry2=132;MEP2 cherry2=98;RPL19A GFP CP2=91;CIT2-GFP pick2=105;AGP1 GFP CP2=96
CCOC(=O)CS(=O)(=O)c1nc(-c2ccc(F)cc2)cc(C(F)(F)F)n1 | 81 | 172* | 88 | 19 | 94 | 104 | 0.51
NCCSc1c(-c2ccccc2)[nH]c2ccccc12 | 122 | 98 | 112 | 13 | 106 | 103 | .
CN1C(=O)C(C)(C)c2cc(S(=O)(=O)N3CCN(c4ccc(F)cc4)CC3)ccc21 | 98 | 98 | 98 | 3 | 99 | 104 | .
O=C(N/N=C/c1cccn1-c1ccc([N+](=O)[O-])cc1)C(O)c1ccccc1 (centres undefined) | 104 | 95 | 112 | 4 | 102 | 107 | .
CC(Oc1ccc(Br)cc1)C(=O)Nc1nc(-c2ccccn2)cs1 (centres undefined) | 96 | 168* | 72 | 2 | 101 | 98 | 1.1 | Yeast autofl DR=0.29;TORC1 bypass=3
COc1ccc(NS(=O)(=O)c2ccc(NS(=O)(=O)c3cccs3)cc2)cc1 | 100 | 90 | 90 | 11 | 98 | 102 | .
SMILES | CIT2 TOR yeast | LAP4 TOR yeast | AGP1-GFP MLPCN | VLA-4 inh | RPL19A-GFP yeast | MEP2 TOR yeast | Yeast autofluor | others
Cc1ccc(N2C(=O)C3C4C=CC(C4)C3C2=O)cc1C (centres undefined) | 99 | 95 | 100 | -2 | 96 | 99 | .
Cc1cccc(-n2ncc3c(NCCCO)ncnc32)c1 | 99 | 102 | 101 | -6 | 99 | 100 | .
CCN(CC)C1=CC2=CC(=C(C#N)C#N)CCC2CC1 (centres undefined) | 310*[may fluoresce green] | 197*[may fluoresce green] | 123 | -8 | 140 | 297*[may fluoresce green] | . | LAP4 cherry2=354*;MEP2 cherry2=470*;RPL19A GFP CP2=128;CIT2-GFP pick2=434*;AGP1 GFP CP2=120
Cc1ccccc1[C@@]1(C)ON(c2ccccc2C(F)(F)F)C1=O | 91 | 100 | 84 | 7 | 88 | 83 | -0.2 | LAP4 cherry2=125;MEP2 cherry2=106;RPL19A GFP CP2=104;CIT2-GFP pick2=113;AGP1 GFP CP2=101
CC(NC(=O)c1ccccc1)c1nc2ccccc2n1Cc1ccc(C#N)cc1 (centres undefined) | 99 | 99 | 102 | 3 | 99 | 105 | .
CC(NC(=O)c1ccccc1)c1nc2ccccc2n1Cc1ccccc1F (centres undefined) | ? | 71 | ? | 21 | 16*[may fluoresce violet] | 293*[may fluoresce violet] | .
